Screening data as filed in PubChem.
Beta cell apopt: blocks beta cell apoptosis | INS-1E cytokine-induced death, ATP luminescence, 48 h; percent of positive-control rescue, neutral wells zero | protection from apoptosis, % (test concentration not listed) | 0.8% of 300,000 active | AID 435005;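 active means Every replicate reaches about 75%, or at least half do and their mean reaches it too, limit read from the data; inconclusive means At least half of replicates reach the limit but their mean does not; inactive means Under half of replicates reach the limit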;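 further: 0% = cytokine-treated negative control wells and 100% = positive control rescue; higher means more ATP so stronger rescue from cytokine killing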
Bfl-1 A1 inh: inhibitors of the anti-apoptotic protein A1, read as caspase activation; caspase activation, % (concentration not given with the values); AID 2462; MEF A1-2A-BIM cells, Caspase-Glo 3/7 luminescence, 3 h; percent of clofoctol response, vehicle zero; 0.066% of 330,000 active;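 active means over half of replicate activation scores above 10%, or exactly half above 10 with the replicate mean above 10; inconclusive means replicate mean below 10 yet half the replicates above 10; inactive means over half of replicates below 10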
aSyn 5UTR inh: MLPCN primary screen, SNCA 5' untranslated region. alpha-synuclein 5'UTR reporter, inhibitor activity. inhibition, % (tested at 7.5 µM). 0.82% of 300,000 active. AID 1813; in the data active means inhibition above about 60%; inconclusive means no clear call, values can overlap the other calls;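 further: H4 neuroglioblastoma cells stably carrying SNCA 5'UTR luciferase fusion; 0% = DMSO wells and 100% = positive control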
Mdm2 MdmX PPI: inhibitors of human Mdm2/MdmX interaction; AID 485346; SaOS-2 split-luciferase Mdm2/MdmX complementation, luminescence; O15151+Q00987; inhibition, % at 8 µM; 3% of 330,000 active;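 active means inhibition of at least 50% at 8 µM in the primary screen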
CSC inhib: cancer stem cell inhibition; cancer stem cell-like cells viability, luminescence; inhibition, % at 7.5 µM; 1.1% of 300,000 active; in the data active means inhibition above about 75%; inconclusive means no clear call, values can overlap the other calls; tested in HMLE shEcad cells
Mdm2-MdmX conf: human Mdm2/MdmX binding inhibition, confirmed; shares compounds with Mdm2 MdmX PPI; 55% of 10,000 active; inhibition, % at 8 µM; luminescent assay; in the data active means inhibition above about 40%
Full FLuc ctr: full-length luciferase inhibition in Mdm2/MdmX counter-screen; SaOS-2 full-length luciferase counterscreen, luminescence; 77% of 6,200 active; inhibition, % at 8 µM; shares compounds with Mdm2 MdmX PPI; AID 504607;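 active means mean inhibition at 8 µM reaching about 37%, which flags the compound as non-specific, limit read from the data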;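 further: p53-null SaOS-2 cells with luciferase driven by a doxycycline-inducible promoter; compound on cells about two nights before reading with doxycycline added after day one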
Active calls of the source: *; ? = inconclusive; / = no result given. A selection: hits, their analogues and other compounds. The true share with any hit is near 4.1%.

SMILES	Beta cell apopt	Bfl-1 A1 inh	aSyn 5UTR inh	Mdm2 MdmX PPI	CSC inhib	Mdm2-MdmX conf	Full FLuc ctr
COC(=O)c1ccc(NC(=O)c2ccc3c(c2)NC(=O)C2CCCN32)cc1 (centres undefined)	0	0	/	14	/	/	/
Cc1ccc(C2=NN(C(=O)CSc3nccn3C)C(c3ccco3)C2)cc1 (centres undefined)	/	0	-29	65*	-4	57*	68*
COc1ccc(N2CCN(C(=O)CSc3nnc4n3C(C)(C)Cc3ccccc3-4)CC2)cc1	6	1	5	21	-3	/	/
COc1ccc(C(=O)NC2CCCc3ccccc32)cc1[N+](=O)[O-] (centres undefined)	/	1	22	67*	47	58*	53*
O=C1C(N2CCOCC2)=C(n2nnc3ccccc32)C(=O)c2ccccc21	120*	2	?	73*	110*	33	/
CC1CCN(CCCNC(=O)c2ccc3c(Cl)c4c(nc3c2)CCCC4)CC1	7	1	-41	79*	40	68*	30
CCN1CCN(c2ccc(N3CCN(S(=O)(=O)c4cc([N+](=O)[O-])ccc4C)CC3)nn2)CC1	/	0	-1	20	71	/	/
COc1cc(/C=C(\C#N)C(=O)NCc2ccccc2)ccc1OCc1ccc(C(=O)O)cc1	5	0	-29	-8	-1	/	/
COC(=O)C1=C(C)Nc2nc3ccccc3n2C1c1cc(OC)c(OC)c(OC)c1 (centres undefined)	0	1	-14	52*	0	46*	96*
Nc1c(N(C(=O)Nc2ccc(Cl)c(Cl)c2)C2CCCC2)c(=O)[nH]c(=O)n1Cc1ccccc1	27	0	33	78*	-28	18	/
CN(C)CC/C=C1\c2ccc(F)cc2Sc2cc(F)c(Cl)cc21	/	0	103*	55*	83*	33	/
COCc1cc(CNC(=O)C2CCC(=O)N(Cc3ccccc3OC)C2)[nH]n1 (centres undefined)	-6	1	15	-18	-12	/	/
Cc1ccc(NC(=O)COC(=O)/C=C/c2c(C)nn(-c3ccc(F)cc3)c2Cl)cc1F	9	0	-5	52*	7	3	/
CC[n+]1c(C=C2C=C(C)OC(C)=C2)sc2ccccc21	/	/	9	75*	/	70*	56*
O=C(O/N=C/c1ccc(Br)cc1)c1ccc(F)cc1	-1	0	-20	13	-7	/	/
CCS(=O)(=O)N1Cc2ccccc2CC1C(=O)N(C)Cc1ccc(OC)c(F)c1 (centres undefined)	-9	0	27	-19	-22	/	/
Cc1ccc2c(c1)c1c(n2CC(O)CNC2CCCCC2)CCCC1 (centres undefined)	21	0	38	100*	77*	46*	51*
CCc1ccc(OCCNc2cc(N3CCNC(C)C3)ccc2[N+](=O)[O-])cc1 (centres undefined)	25	2	/	95*	/	38	75*
CCN(CC)S(=O)(=O)c1ccc(C2=NOC3(C2)N(C)c2ccccc2C3(C)C)cc1 (centres undefined)	12	1	50	72*	24	69*	79*
O=S(=O)(Nc1cccc2cccnc12)c1ccccc1	29	-1	29	100*	43	100*	52*
O=C(CSc1nc2ccccc2s1)N/N=C/c1ccccc1C(=O)O	-7	0	-90	66*	4	82*	119*
Cc1nn(C)c(C)c1S(=O)(=O)N(CC(=O)N1CCc2ccccc21)c1ccc(C(C)C)cc1	4	1	21	63*	-3	24	/
Cc1nc(N2CCc3ccccc3C2)[nH]c(=O)c1Cc1ccccc1	12	-1	-28	-5	1	/	/
COc1ccc(/C=C(\NC(=O)c2ccc(OC)cc2)C(=O)Nc2ccccc2C(=O)O)cc1	-1	0	-10	-7	-1	/	/
N/C(=N\c1nc2ccccc2o1)NC(=O)c1ccc(Cl)cc1	-6	0	-87	23	1	/	/
SMILES	Beta cell apopt	Bfl-1 A1 inh	aSyn 5UTR inh	Mdm2 MdmX PPI	CSC inhib	Mdm2-MdmX conf	Full FLuc ctr
C[C@@H]1CN([C@@H](C)CO)C(=O)Cc2cc(NC(=O)Nc3ccc(C(F)(F)F)cc3)ccc2O[C@@H]1CN(C)S(=O)(=O)c1ccc(Cl)cc1	35	1	/	94*	132*	53*	38*
Cc1ccccc1NC1=C/C(=N\S(=O)(=O)c2cccs2)c2ccccc2C1=O	98*	0	114*	73*	-8	100*	51*
O=C(c1ccccc1-c1ccccc1)N1CCN(c2ccccn2)CC1	30	1	-2	59*	58	58*	50*
CCCN1C=CC(=C2C(=O)c3ccccc3C2=O)C=C1	63	-6	132*	88*	55	94*	55*
COc1ccc2nc(C)cc(N/N=C/c3cccc(OC)c3O)c2c1	29	0	100*	100*	1	15	/
CCCN(C(=O)COC(=O)c1nc2nc(C)cc(C)n2n1)C1CCS(=O)(=O)C1 (centres undefined)	-1	?	/	-27	/	/	/
CN(C(=O)COC(=O)c1ccc(=O)n(Cc2ccccc2)n1)C1CCCCC1	0	0	/	-23	/	/	/
Cn1cccc1C(=O)Nc1nc(-c2ccccn2)cs1	52	-8	-32	24	24	/	/
Cc1ccc(Cn2ccc(NC(=O)c3nn(C)cc3[N+](=O)[O-])n2)cc1	-25	-1	21	59*	/	63*	68*
O=C(N[C@@H]1C/C=C\C[C@H](CC(=O)N(CCO)Cc2ccccc2)C(=O)NC[C@@H](c2ccccc2)OC1=O)OCC1c2ccccc2-c2ccccc21	26	0	/	51*	/	7	/
O=C(N/N=C/c1cc(Br)ccc1O)c1ccccc1Cl	69	0	67*	66*	20	69*	35
CC(=O)Nc1ccc(S(=O)(=O)Nc2ccc(-n3cnnn3)cc2)cc1	-5	1	/	0	-5	/	/
COc1ccc(S(=O)(=O)Nc2ccc3c(c2)C(=O)N([C@@H](C)CO)C[C@H](C)[C@H](CN(C)S(=O)(=O)c2ccc(F)cc2)O3)cc1	-7	-1	/	27	/	/	/
Cc1nn(-c2ccccc2)c2c1c(C)c(CCC(=O)N1CCOCC1)c(=O)n2C	2	0	12	4	-1	/	/
CCC1Sc2ccc(S(=O)(=O)CCC(=O)Nc3cccc(Br)c3)cc2NC1=O (centres undefined)	-1	0	-12	-12	-7	/	/
COc1cccc(/C=N/Nc2nc(Nc3ccccc3)nc(-n3nc(C)cc3C)n2)c1O	135*	0	57	57*	46	23	/
O=C(CN1C(=O)NC(Cc2ccccc2)C1=O)Nc1ccc(F)c(Cl)c1 (centres undefined)	-8	2	/	-5	/	/	/
Oc1c(C(Nc2cccc(C(F)(F)F)c2)c2ccncc2)ccc2cccnc12 (centres undefined)	79*	-1	82*	61*	54	49*	21
O=C(N/N=C/c1c(O)ccc2ccccc12)c1ccc(CO)nc1	/	0	51	69*	87*	66*	36*
Cc1[nH]c2ccccc2c1/C=N/NS(=O)(=O)c1ccccc1	3	2	-12	-4	-8	/	/
CC(=O)Nc1ccc(NC(=O)C(C)Sc2n[nH]c(=O)n2Cc2ccccc2)cc1 (centres undefined)	-3	0	12	20	0	/	/
NC(=O)CC(NC(=O)Cc1cccc2ccccc12)c1ccc(N2CCN(c3ccc(F)cc3)CC2)c([N+](=O)[O-])c1 (centres undefined)	0	0	27	37	17	/	/
